The panel holds about 83,000 compounds, 20% with a hit somewhere; the sample as a whole holds those more often.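 Single-dose data. Exposure time 48 hours. Values below 10 considered active.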 A number with no mark means an inactive call. Active and inactive are the calls of the source.
Experiments:
Assay in all cases: NCI-60 one-dose screen, 48 h (100 = growth as untreated, 0 = no growth, -100 = all killed)
Conditions in all cases: 10 µM unless noted
NCI-H23 lung = test system: NCI-H23 lung
NCI-H226 lung = test system: NCI-H226 lung
NCI-H322M lung = test system: NCI-H322M lung
HOP-62 NSCLC = test system: HOP-62 NSCLC
NCI-H460 lung = test system: NCI-H460 lung
HOP-92 NSCLC = test system: HOP-92 NSCLC
NCI-H522 lung = test system: NCI-H522 lung
A549/ATCC NSCLC = test system: A549/ATCC NSCLC
786-0 renal = test system: 786-0 renal
COLO 205 colon = test system: COLO 205 colon

Compound | growth (NCI-H23 lung) | growth (NCI-H226 lung) | growth (NCI-H322M lung) | growth (HOP-62 NSCLC) | growth (NCI-H460 lung) | growth (HOP-92 NSCLC) | growth (NCI-H522 lung) | growth (A549/ATCC NSCLC) | growth (786-0 renal) | growth (COLO 205 colon)
O=[N+]([O-])c1ccc(OP(=O)(CCl)N(CCCl)CCCl)cc1 (stereo not given) | 108% | 98.9% | 103% | 93.5% | 105% | 114% | 74.8% | 102% | 97.9% | 112%
CCOc1ccc(/C=C/[N+](=O)[O-])cc1 | 87.8% | 81.4% | 98.5% | 110% | 98.2% | 76.6% | 96.8% | 78.8% | 92.4% | 94.1%
N#CC1(C#N)C(c2ccc(N(CCCl)CCCl)cc2)OC23CCCCC2C1(C#N)C(=N)O3 (stereo not given) | 61.5% | 9.15% (active) | 94.2% | 89.2% | 30.1% | 88.5% | 80.2% | 97.3% | 88.6% | 104%
CCCCCSC1C2C(=O)C(Br)=CC13CCNc1c(O)c4c5c(c13)=[N+]2CCC=5C=N4 (stereo not given) | -17.1% (active) | -5.15% (active) | 2.94% (active) | -73.2% (active) | -33.7% (active) | -56.1% (active) | -64.4% (active) | -52.1% (active) | -50.3% (active) | -76.5% (active)
C#Cc1ccc2c(c1)C(c1ccccc1F)=NCC(=O)N2C | 57.8% | 73.1% | 69.6% | 48.3% | 18.9% | 73.2% | 8.61% (active) | 47.9% | 63.4% | 18.4%
CNC12C3C4C1C1C2C3C41C(=O)N[C@H](C(=O)N(C)[C@H](C[C@@H](OC(C)=O)c1nc(C(=O)N[C@@H](Cc2ccccc2)C[C@H](C)C(=O)OC)cs1)C(C)C)C1CC1 (stereo not given in full) | 7.82% (active) | 11.2% | 48.5% | 22.1% | 14.8% | -15.3% (active) | -27.4% (active) | 17.7% | 15.5% | -46.5% (active)
CCCCCCCOC(C(=O)OCCN(CC)CC)(c1ccccc1)c1ccccc1 | 87.7% | 96.4% | 98.7% | 89.6% | 84.4% | 67.6% | 73.4% | 90.8% | 65.8% | 95.3%
COc1ccc(/C=C\c2cc(OC)c(OC)c(OC)c2)cc1OCC(=O)Nc1nc2ccc(C(F)(F)F)cc2s1 | 40.1% | 45.8% | 64.7% | 45.4% | 7.6% (active) | 46.6% | -39.2% (active) | 27.1% | 83.2% | 95.3%
O=C(O)c1c(Cl)n(Cc2ccc(O)cc2)c2ccc(O)cc12 | 113% | 97.2% | 96.3% | 93.7% | 106% | 65% | 83.4% | 103% | 108% | 110%
Cn1cc(C=O)c2nccnc21 | 94.9% | 120% | 123% | 113% | 104% | 82% | 78.2% | 96.8% | 119% | 109%
CCCCCC1(CCBr)C(=O)NC(=O)NC1=O | 109% | 104% | 118% | 107% | 108% | 85.1% | 100% | 98.3% | 95.9% | 110%
CCCOC(=O)N[C@H]1CCc2c(Br)c(OC)c(OC)c(OC)c2-c2ccc(SC)c(=O)cc21 | 26.9% | 15.4% | 34.6% | 41.1% | -18.1% (active) | -3.98% (active) | 8.5% (active) | 18.2% | 1.42% (active) | -31.9% (active)
O=Cc1cn(Cc2ccc(Cl)cc2)c2ccccc12 | 84.9% | -26.9% (active) | 82.5% | 76.9% | 5.05% (active) | 76.4% | 93.4% | 64.8% | 94.1% | 22%
O=C1OCC2=C1C(c1ccccc1)c1cc3c(cc1N2)OCO3 (stereo not given) | 16.1% | -9.94% (active) | 46.9% | 15% | 5.45% (active) | 30.8% | -40.3% (active) | 12.6% | 15.9% | -65.7% (active)
COC(=O)[C@H](C[C@H](Cc1ccccc1)NC(=O)c1csc([C@@H](C[C@H](C(C)C)N(C)C(=O)[C@@H](NC(=O)[C@H]2CCCCN2C)C(C)C)OC(C)=O)n1)NC(=O)OCc1ccccc1 | 30.2% [8.5 µM] | -42.6% [8.5 µM] (active) | 44.7% [8.5 µM] | 18.6% [8.5 µM] | 5.67% [8.5 µM] (active) | 28.2% [8.5 µM] | -30.4% [8.5 µM] (active) | 18.8% [8.5 µM] | 15.2% [8.5 µM] | -53.3% [8.5 µM] (active)
N#CC1C(C#N)C2CCC1C1C2N1c1ccccc1 (stereo not given) | 117% | 101% | 92.3% | 97.4% | 108% | 74.5% | 108% | 126% | 107% | 103%
C[C@]12CCc3sc(NCCc4ccccc4)nc3C1=CC[C@@H]1[C@@H]2CC[C@]2(C)C(=O)CC[C@@H]12 | 66.6% | 84.1% | 91.9% | 102% | 72.8% | 66.4% | 44.1% | 87.8% | 4.36% (active) | 90.6%
COc1ccc(/C=C\c2cc(OC)c(OC)c(OC)c2)cc1OCC(=O)Nc1nc2ccc(F)cc2s1 | 34.4% | 42.4% | 70.8% | 51% | 23.9% | 57.7% | 6.14% (active) | 31% | 65% | 32.3%
Fc1cccc(NCOOC2(OOCNc3cccc(F)c3)CCCCC2)c1 | 81.9% | 112% | 98.6% | 90.6% | 104% | 87.3% | 74.9% | 89.6% | 85% | 118%
COC(=O)[C@@]1(C)CC[C@]2(C)CC[C@]3(C)C4=CC(=O)c5c(cc(O)c(O)c5C)[C@]4(C)CC[C@@]3(C)[C@@H]2C1 | 46.9% | 51.1% | 70.6% | 71.7% | 31.8% | 49.2% | 38.5% | 38.6% | 78.6% | 71.5%
CC1(C)N=C(N)N=C(N)N1c1ccc(OCCCNC(=O)Nc2ccc(S(=O)(=O)F)cc2)c(Cl)c1 | 27.3% | 40.1% | 52.5% | 49% | 14.4% | 78.6% | 21.5% | 18% | 27.5% | 31.5%
COC(=O)[C@@H](C)C[C@H](Cc1ccccc1)NC(=O)c1csc(CC[C@H](C(C)C)N(C)C(=O)[C@@H](NC(=O)[C@H]2CCCCN2C)C(C)C)n1 | 32.4% | 50.2% | 44.4% | 21.7% | 6.76% (active) | 52.8% | -12.9% (active) | 19% | 10.9% | -38.9% (active)
COc1ccc(/C=C\c2cc(OC)c(OC)c(OC)c2)cc1NC(=O)/C=C/c1ccc(OC)c(OC)c1 | 0.102% (active) | 35.9% | 68.2% | 39.5% | 22% | 115% | 11.1% | 41.7% | 35.7% | -4.78% (active)
CCOc1ccccc1C(=O)OCC(Cl)(Cl)Cl | 102% | 101% | 102% | 99.9% | 107% | 113% | 105% | 106% | 99.6% | 102%
O=[N+]([O-])CC(c1ccccc1Cl)c1c(-c2ccccc2)[nH]c2ccccc12 (stereo not given) | 53.8% | 30.9% | 42.7% | 30.3% | 22.9% | 36.1% | -10.9% (active) | 31.5% | 25.2% | 15%
CCCCNC(c1ccc(Cl)cc1)C(O)c1ccc(Cl)cc1 (stereo not given) | 38.5% | 65.7% | 51.4% | 40.6% | 7.67% (active) | -5.31% (active) | 35.2% | 63.5% | 50% | -71.4% (active)
